# DUX4 inh: DUX4-mediated transcription inhibition; 293T-iDUX4 ZSCAN4-Gaussia luciferase reporter, 24 h; stronger effect = lower value; activity change, negative = inhibition, % (concentration not given with the values); AID 1224904; hit rate 0.8% among 37,000;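 active means mean inhibition of at least 10% in the main channel, exceeding the control channel by a set limit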;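 further: 0% = median of neutral control wells and -100% = median of positive control wells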
# * = called active by the depositor; ! = not confirmed by another sample. Many of the other results were omitted from the sample, so hits are more common in it than they were.
SMILES,DUX4 inh
O=C(C[C@H]1C[C@@H]2c3cc(NC(=O)NC4CCCC4)ccc3O[C@@H]2[C@H](CO)O1)NCC1CC1,2
COCCNC(=O)C[C@@H]1CC[C@@H]2[C@H](COc3ccc(NC(=O)c4cnccn4)cc3C(=O)N2C)O1,3
C[C@@H]1CN([C@H](C)CO)C(=O)CCCn2nncc2CO[C@@H]1CN(C)Cc1cccc(C(=O)O)c1,2
CCCNC(=O)[C@@H]1[C@@H](CO)[C@@H]2Cn3c(ccc(-c4cccc(F)c4)c3=O)[C@H]1N2C(=O)CC,6
N#Cc1ccc(-c2ccc([C@@H]3[C@@H]4CN(Cc5cocn5)C[C@H]3N4)cc2)cc1,-75*
C/C=C/c1ccc(C2[C@@H]3CN(S(=O)(=O)c4ccc(C)cc4)C[C@H]2N3)cc1 (stereo partly drawn),4
O=C(Cc1ccccc1)N1CC[C@H]2[C@H](CO)Nc3ccc(C#Cc4cccc(F)c4)cc3[C@H]21,-4
O=C(C[C@H]1CC[C@H](NC(=O)C2CCOCC2)[C@@H](CO)O1)NCc1ccccc1Cl,-1
Cc1ccccc1-c1ccc([C@@H]2[C@@H](CO)N3CCCCN(C(=O)Nc4cccc(F)c4)C[C@@H]23)cc1,-27*
CN1c2ccc(C#Cc3cccnc3)cc2[C@@H]2[C@@H](CCN2C(=O)c2cccc(F)c2)[C@H]1CO,-37*
N#Cc1cccc(-c2ccc(C3[C@@H]4CN(S(=O)(=O)c5ccccc5)C[C@H]3N4)cc2)c1 (stereo partly drawn),-41*!
O=C(c1ccc2c(c1)OCO2)N1CC[C@@H]2[C@H]1c1cc(-c3ccccc3)ccc1N[C@@H]2CO,6
CCS(=O)(=O)N1CCC2(CC1)CN(C(=O)CN1CCOCC1)[C@@H](CO)c1c2c2ccc(OC)cc2n1C,26
O=C(C1CC1)N1CC2(C1)[C@H](c1ccccc1)[C@@H](CO)N2CC1CCCC1,-4
CCN1[C@@H]2c3ccc(-c4ccncc4)c(=O)n3C[C@@H]2[C@@H](CO)[C@@H]1C(=O)Nc1ccccc1,-4
CCNC(=O)[C@@H]1N[C@@H]2c3ccc(-c4cccc(C(=O)N(C)C)c4)c(=O)n3C[C@@H]2[C@H]1CO,-2
COc1ccccc1C#Cc1ccc([C@H]2[C@H](CO)N3CCCCN(CCC(F)(F)F)C[C@@H]23)cc1,-61*
N#Cc1ccc(-c2ccc([C@H]3[C@@H](CO)N4CCCCN(C(=O)Nc5ccc(F)cc5)C[C@H]34)cc2)cc1,-39*
COCC#Cc1cnc2c(c1)C(=O)N([C@H](C)CO)C[C@H](C)[C@H](CN(C)C(=O)c1ccc3c(c1)OCO3)O2,-4
CCCN1C[C@H](C)[C@@H](OC)CN(C)C(=O)c2cc(NC(=O)c3cccc(OC)c3)ccc2OC[C@H]1C,1
CO[C@@H]1CC[C@H]2CCOc3ccc(C#N)cc3C(=O)N(C)[C@@H](C)C(=O)N(C)C[C@@H]1O2,-5
CN1CCN(C(=O)C[C@@H]2C[C@H]3c4cc(NC(=O)c5ccc6c(c5)OCO6)ccc4O[C@H]3[C@H](CO)O2)CC1,11
C[C@H]1CN([C@@H](C)CO)C(=O)c2c(c3ccccc3n2C)-c2ccccc2CO[C@@H]1CN(C)Cc1ccccc1C(F)(F)F,-30*
C[C@H](CO)N1C[C@H](C)[C@H](CN(C)Cc2ccncc2)Oc2c(NC(=O)C3CCOCC3)cccc2C1=O,-2
CN1CCCCN2[C@H](C1)[C@@H](c1ccc(C#CC3(O)CCCC3)cc1)[C@@H]2CO,-9
SMILES,DUX4 inh
COc1cccc(CN2CCCCN3[C@H](CO)[C@@H](c4ccc(-c5cccnc5)cc4)[C@H]3C2)c1,5
COCC(=O)N1[C@@H](CO)[C@H](c2ccccc2)C12CN(C(=O)c1cccnc1)C2,16
CN(C)CC(=O)Nc1ccc2c(c1)[C@@H]1C[C@@H](CC(=O)NCc3ccc(-c4ccccc4)cc3)O[C@H](CO)[C@@H]1O2,-5
Cc1cccc(-c2ccc(C3[C@@H]4CN(Cc5cccc(F)c5)C[C@H]3N4)cc2)c1 (stereo partly drawn),-55*!
COc1ccc(C#Cc2ccc3c(c2)[C@@H]2[C@@H](CCN2C(=O)c2ccccc2F)[C@@H](CO)N3)cc1,11
O=C(C[C@@H]1CC[C@H]2[C@@H](COC[C@@H](O)CN2C(=O)Nc2ccccc2)O1)NC1Cc2ccccc2C1,5
O=C(C1CC1)N1CCCCN2[C@H](CO)[C@@H](c3ccc(-c4cccc(F)c4)cc3)[C@@H]2C1,-23*
CC(C)NC(=O)Nc1ccc2c(c1)C(=O)N(C)[C@@H]1CC[C@H](CC(=O)NCC3CCCCC3)O[C@H]1CO2,2

# Source: PubChem BioAssay (Broad Institute)
